# Assay results published in article PMC4336329 (PLoS ONE, 2015).
# The campaign covered roughly 310,000 compounds. About 14,000 (4.5%) showed an effect of 50% or more. The effect is printed as a negative number. The full list was thinned out, with strong results kept by preference.
# Biological target: human ether-à-go-go-related gene (hERG) potassium channel (human, UniProt Q12809)
# Test: primary screen, population patch clamp on CHO cells stably expressing hERG; higher = less effect of the substance
# 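Note: peak tail current of the secondary pulse compared with the same well before compound.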
# Chain of human ether-à-go-go-related gene (hERG) potassium channel (Q12809 whole entry, looked up): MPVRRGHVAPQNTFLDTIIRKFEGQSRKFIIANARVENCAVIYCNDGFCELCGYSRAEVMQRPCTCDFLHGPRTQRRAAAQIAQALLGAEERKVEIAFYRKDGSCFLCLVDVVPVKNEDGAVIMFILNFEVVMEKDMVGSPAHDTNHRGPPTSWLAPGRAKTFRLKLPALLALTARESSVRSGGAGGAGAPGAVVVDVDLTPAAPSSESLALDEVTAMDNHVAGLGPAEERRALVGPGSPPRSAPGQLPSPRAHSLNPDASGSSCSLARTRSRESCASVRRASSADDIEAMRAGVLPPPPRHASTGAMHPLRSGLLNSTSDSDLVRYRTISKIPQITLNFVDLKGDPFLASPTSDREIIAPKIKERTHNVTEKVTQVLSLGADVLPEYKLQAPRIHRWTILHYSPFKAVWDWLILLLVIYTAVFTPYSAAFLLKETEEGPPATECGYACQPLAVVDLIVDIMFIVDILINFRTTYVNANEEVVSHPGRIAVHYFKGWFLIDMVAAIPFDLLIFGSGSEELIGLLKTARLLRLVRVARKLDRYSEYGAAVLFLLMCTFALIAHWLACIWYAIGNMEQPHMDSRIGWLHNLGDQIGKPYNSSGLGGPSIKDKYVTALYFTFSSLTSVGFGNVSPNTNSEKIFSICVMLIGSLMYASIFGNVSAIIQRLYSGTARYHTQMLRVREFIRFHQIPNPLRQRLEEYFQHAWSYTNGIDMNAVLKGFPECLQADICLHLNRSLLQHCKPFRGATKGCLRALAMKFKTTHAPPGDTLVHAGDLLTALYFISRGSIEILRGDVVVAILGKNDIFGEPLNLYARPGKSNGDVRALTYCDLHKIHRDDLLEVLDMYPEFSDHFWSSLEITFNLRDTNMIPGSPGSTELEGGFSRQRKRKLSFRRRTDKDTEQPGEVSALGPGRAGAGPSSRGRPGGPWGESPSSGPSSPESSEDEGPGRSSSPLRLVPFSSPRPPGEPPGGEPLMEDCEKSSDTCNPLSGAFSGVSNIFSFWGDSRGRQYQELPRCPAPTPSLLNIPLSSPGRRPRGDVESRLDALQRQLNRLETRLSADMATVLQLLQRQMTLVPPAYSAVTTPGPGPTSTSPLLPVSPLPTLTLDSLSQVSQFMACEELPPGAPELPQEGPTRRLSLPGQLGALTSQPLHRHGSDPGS
row,Compound,"hERG current change (%, negative = inhibition) at 10uM"
1,C/C=C(\C)C(=O)OC1c2c(ccc3ccc(=O)oc23)OC(C)(C)C1OC(C)=O (stereo not drawn),-72.5%
2,Cc1ccc(-c2nc(C#N)c(NCc3ccco3)o2)cc1,-0.709%
3,CCCCCCCSc1cc(OC)c(CCNC)cc1OC.O=C(O)/C=C\C(=O)O,-41.3%
4,O=C(CC(c1ccccc1)c1cc(Cl)ccc1O)NCCN1CCOCC1 (stereo not drawn),-42.1%
5,CCOc1ccc(N(CC(=O)NC(C(C)C)C(C)C)S(=O)(=O)c2ccc(OC)c(OC)c2)cc1,38%
6,CCOC(=O)CSc1nnc(CNC(=O)c2ccccc2OC)n1-c1ccc(OC)cc1,-28.8%
7,COc1ccc(C)cc1NC(=O)C(=O)N/N=C(\C)CC(=O)Nc1cccnc1,2.77%
8,Cc1ccc2c(c1)cc(CN(Cc1ccc3c(c1)OCO3)C(=O)c1cnccn1)c1nnnn12,-45.7%
9,CSc1nc(-c2ccc(Cl)cc2)c(C#N)c(=O)[nH]1,13.1%
10,CSc1ccc(NC(=O)NCc2ccccc2)cc1,19%
11,O=C(NCCN1CCOCC1)c1sc2cc(Cl)ccc2c1Cl,-10.3%
12,CC(C)(C)n1ncc2c(=O)n(CC(=O)c3ccccc3)cnc21,-10.4%
13,O=C(Nc1nnc(C2CC2)s1)C1=NN(C2CCS(=O)(=O)C2)C(=O)CC1 (stereo not drawn),0.219%
14,N#Cc1c(-c2ccccc2)nc(-c2ccccc2)[nH]c1=O,13.4%
15,CCn1ccnc1CN1CCC(n2nccc2NC(=O)c2ccccc2OC)CC1,-69.9%
16,CCn1c(=S)sc2c(=O)n(CC(=O)NCCCc3ccccc3)c(C)nc21,18.8%
17,COc1ccc(Cl)c2sc(N(Cc3cccnc3)C(C)=O)nc12,13.2%
18,O=C(Cn1ncc2c3ccccc3n(Cc3ccccc3)c2c1=O)NCCCN1CCCC1=O,-29.8%
19,Cc1cccc(CC2CC(=O)N(CCc3ccc4c(c3)OCO4)C2=O)c1 (stereo not drawn),34.2%
20,N#Cc1cccc(NC(=O)CN2CCN(Cc3ccccc3)CC2)c1,-65.1%
21,COc1ccc(/C=N/NC(=O)c2nn(C)cc2Br)cc1CSCc1ccco1,-50.6%
22,COc1ccc(CNC(=O)CCN2C(=O)c3ccncc3C2=O)cc1OC,13%
23,COc1ccc2[nH]c3c(c2c1)CCNC3=O,7.33%
24,CCOC(=O)N1CCC(N2CCN(c3cc(C)ccc3C)CC2)CC1,-51.2%
25,Cc1cccc(NC(=O)CSCC(=O)Nc2ccccc2N2CCCC2)c1,-90%
26,COc1ccc(C(=O)NCCc2c[nH]c3ccccc23)cc1S(=O)(=O)N1CCOCC1,-9.63%

row,Compound,"hERG current change (%, negative = inhibition) at 10uM"
1,CN1/C(=C\C(=S)NC(=O)c2cccc(Br)c2)C(C)(C)c2ccccc21,-7.85%
2,c1cc(C(c2nnnn2C2CCCCC2)N2CCN3CCCC3C2)ccn1 (stereo not drawn),-1.98%
3,Cc1ccc(NC(=O)/C(=C\c2cccnc2)NC(=O)c2ccco2)cc1,-28.5%
4,Cc1ccc(-n2ncc3c2CC(C)(C)CC3NC(=O)CCN2CCCCC2=O)cc1 (stereo not drawn),3.16%
5,Cc1ccc(N2C(=O)NC(=O)C(CCc3ccncc3)(Cc3cccc(Cl)c3Cl)C2=O)cc1 (stereo not drawn),6.14%
6,O=C(C1CCCN(S(=O)(=O)c2ccc(F)cc2)C1)N1CCCCC1 (stereo not drawn),6.09%
7,CC(=O)Nc1ccc(SC[C@H](CC(C)C)N2CCN(CC(C)C)CCC2=O)cc1,-28.1%
8,COc1ccc(CN2CCC(=O)N([C@H](CO)Cc3ccccc3)CC2)cc1,-2.16%
9,COc1ccc(C(=O)N2CCN(c3cccc(Cl)c3)CC2)c(OC)c1,-44.6%
10,COc1ccc(C(=O)NC(C)CCc2ccccc2)cc1 (stereo not drawn),-2.64%
11,O=C(Nc1cccc(F)c1)NC1CC2CCCC(C1)N2C1CC1 (stereo not drawn),-8.34%
12,O=S(=O)(Nc1nc2ccccc2nc1NCc1ccco1)c1cccs1,4.13%
13,COc1ccccc1N1CCN(CCCn2c(=S)[nH]c3ccccc3c2=O)CC1,-61.6%
14,CC1(C)CC(=O)C(C=NCCN2CCN(C(=O)c3ccc(F)cc3)CC2)=C(O)C1,-21.1%
15,COc1ccc(-c2nc(Cn3c(SCc4ccc(C)cc4)nc4ccncc43)c(C)o2)cc1OC,-52%
16,CN(C(=O)COC(=O)c1ccc(-c2ccc(O)cc2)cc1)C1CCS(=O)(=O)C1 (stereo not drawn),10.8%
17,CCOC(=O)c1c(NC(=O)COc2ccccc2F)sc2c1CC(C)(C)NC2(C)C,5.17%
18,COc1cccc(NC(=O)CCNS(=O)(=O)c2ccc3c(c2)CC(C)N3C(=O)C2CC2)c1 (stereo not drawn),-5.18%
19,CN(C(=O)c1ccccc1OCc1ccc(Cl)cc1)c1ccccc1,-7.03%
20,N#Cc1nc(-c2cccs2)oc1NCc1ccco1,-5.22%
21,NS(=O)(=O)c1ccc(N2CCN(CCOc3ccc(Cl)cc3)CC2)nc1,-69.8%
22,CN1CCC(N(C)C(=O)c2sc3cc(F)ccc3c2Cl)CC1,-47.9%
23,CCOC(=O)C(=NCCCN(C)C)NNc1cc(C(F)(F)F)ccc1Cl,-18.5%
24,CC(C)=CC(=O)N1CCCC(N2CCN(c3ccc(F)cc3)CC2)C1 (stereo not drawn),-0.816%
25,CCN(CC)CCCN=Cc1c(-c2ccccc2)[nH]n(-c2nc3ccccc3s2)c1=O,-78.2%
